# Screens (PubChem)
# eIF4H inh: inhibitors of RNA binding by human eIF4H. eIF4H fluorescence polarization binding assay. AID 2012. Q15056. 290,000 tested, 0.94% active. inhibition, % at 35 µM;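 also: calls also rest on retests at 20 µM and on dose response follow-up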
# PABP polyA inh: PABP-poly(A) binding inhibition | PABP-poly(A) RNA binding, fluorescence polarization | 290,000 tested, 1% active | inhibition, % at 35 µM;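 also: calls also rest on retests at 20 µM and on dose response follow-up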
# Efflux pump mplx: inhibitors of Candida antifungal efflux pumps expressed in yeast; S. cerevisiae Candida pump triplex, Nile Red efflux; inhibition, % at 10 µM; 330,000 tested, 0.44% active;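 active = plate passing quality check with inhibition over a set limit, or well fluorescence over plate mean plus 4 SD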;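 also: Nile Red retained in pooled yeast measured as flow cytometry median fluorescence; 0% = buffer negative control and 100% = Enniatin B positive control; higher means more Nile Red kept so more efflux inhibition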
# ALR H2O2 inh: blocks human ALR sulfhydryl oxidase activity; 290,000 tested, 3.8% active; inhibition, % (test concentration not listed); purified ALR, DTT oxidation, H2O2 HRP-luminol luminescence; P55789;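 active = mean replicate inhibition above about 79%, with every replicate also reaching it, limit read from the data; inconclusive = only one of the two criteria met; inactive = mean below limit and not every replicate reaching it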
# Target sequence (P55789 whole entry, looked up): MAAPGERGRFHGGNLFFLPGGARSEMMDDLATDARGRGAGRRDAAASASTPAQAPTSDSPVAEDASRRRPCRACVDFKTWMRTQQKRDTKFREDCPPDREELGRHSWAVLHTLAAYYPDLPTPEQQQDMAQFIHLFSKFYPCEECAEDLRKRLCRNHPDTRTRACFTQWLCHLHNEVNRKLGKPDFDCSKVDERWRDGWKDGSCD
# PABP1 MLLE inh: blocks PAM2 peptide binding to the PABP1 MLLE domain. GST-MLLE / FITC-PAM2 fluorescence polarization. inhibition, % at 20 µM. 360,000 tested, 0.36% active; in the data active = inhibition above about 35%, passing the limit was not always enough;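 also: plate controls were DMSO wells with GST-MLLE for no effect and wells lacking GST-MLLE protein for full effect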
# UBC9 SUMO inh: inhibitors of human SUMOylation (UBC9) | P63279 | HTRF SUMOylation assay, SAE1/SAE2 + UBC9, in vitro | inhibition, % at 35 µM | 290,000 tested, 0.36% active | AID 2006; in the data active = inhibition above about 50%, passing the limit was not always enough; inconclusive = no clear call, values can overlap the other calls
# Target sequence (P63279 whole entry, looked up): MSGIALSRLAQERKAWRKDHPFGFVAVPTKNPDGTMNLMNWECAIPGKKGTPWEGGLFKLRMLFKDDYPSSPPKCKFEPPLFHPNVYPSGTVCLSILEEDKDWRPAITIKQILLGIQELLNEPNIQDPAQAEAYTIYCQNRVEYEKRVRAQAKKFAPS
# Cmpd fluor yeast: flagged as fluorescent in efflux inhibitor counter-screen; shares compounds with Efflux pump mplx; S. cerevisiae AD/pABC3, compound fluorescence, flow cytometry; fluorescence ratio to DMSO, % at 10 µM; 1,700 tested, 4% active;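 active = fluorescence ratio to DMSO above its plate's cutoff, the plate mean ratio plus 5 SD, cut at about 210% in these data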;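 also: unstained yeast with no Nile Red so the signal is compound autofluorescence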
# Mdr1 pump inh: inhibitors of Candida albicans Mdr1 efflux pump; shares compounds with Efflux pump mplx; 1,700 tested, 1% active; inhibition, % at 10 µM; S. cerevisiae AD/CaMDR1, Nile Red efflux, flow cytometry; in the data active = inhibition above about 26%;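 also: 0% = DMSO vehicle and 100% = reference inhibitor; higher means more Nile Red retained so more efflux inhibition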
# Cdr2 pump inh: Candida Cdr2 efflux pump inhibition; AID 588520; S. cerevisiae AD/CaCDR2, Nile Red retention, flow cytometry; shares compounds with Efflux pump mplx; 1,700 tested, 4% active; Nile Red retention ratio vs DMSO, % at 10 µM; in the data active = Nile Red retention ratio vs DMSO above about 190%;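 also: higher ratio means more blocking of Cdr2 efflux of the dye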
# CaCdr1 efflux inh: blocks the Candida albicans Cdr1 efflux pump in yeast; shares compounds with Efflux pump mplx; inhibition, % at 10 µM; S. cerevisiae AD/CaCDR1, Nile Red efflux, flow cytometry; 1,700 tested, 1% active; AID 588522;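 active = inhibition above the screen-wide mean plus twice its standard deviation, cut at about 32% in these data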
# Numbers without * were called inactive; i = inactive; u = inconclusive; x = not tested or not shown; + = active, no number. Most compounds without a hit are left out; they make up all but 4.7% or so of the library. Unless noted, no rule for the calls is given here.
SMILES,eIF4H inh,PABP polyA inh,Efflux pump mplx,ALR H2O2 inh,PABP1 MLLE inh,UBC9 SUMO inh,Cmpd fluor yeast,Mdr1 pump inh,Cdr2 pump inh,CaCdr1 efflux inh
COc1ccc(S(=O)(=O)N2CCOC2CNC(=O)C(=O)NCc2ccccc2Cl)cc1 (stereo not given),-1.4,-6.5,-3.1,-12.4,-0.4,-2.1,98.3,-0.1,100.8,0.0
O=C1OCC/C1=C\c1ccccc1,-4.0,-5.4,6.8*,-6.8,6.3,2.8,101.4,-0.2,85.2,-0.1
CCc1cccc2sc(N3CCN(C(=O)c4ccc([N+](=O)[O-])o4)CC3)nc12,x,x,0.0,-19.1,4.8,x,x,x,x,x
COc1ccc(-c2[nH]c(-c3ccc4c(c3)OCO4)nc2-c2ccccc2)cc1,3.0,-4.0,0.3*,x,1.8,-29.8,105.0,-0.1,114.1,0.1
O=C(CNS(=O)(=O)c1ccc(Br)cc1)Nc1ccc2c(c1)OCCO2,-15.4,2.1,x,x,-2.4,11.5,x,x,x,x
FC(F)(F)c1cccc(N2CCN(C(=S)NCC3CCCO3)CC2)c1 (stereo not given),-11.3,1.0,0.0,3.0,-118.7,8.5,x,x,x,x
CC(=O)NCCOc1nc(N(C)C)nc(N2CCOCC2)n1,-4.4,-1.5,0.5*,3.2,4.5,29.4,95.0,0.1,112.2,0.0
O=C1/C(=C\c2cc([N+](=O)[O-])ccc2O)SC(=S)N1Cc1ccc(Cl)cc1,u,u,0.7*,55.6,i,49.9,507.2*,0.9,232.0*,0.5
Cc1c(CCOC(=O)C23CC4CC(CC(C)(C4)C2)C3)sc[n+]1Cc1ccccc1,-11.3,-3.6,1.2*,-14.8,13.5,14.0,114.3,0.5,+,0.3
O=C(CCn1c(=O)c2ccccc2n(Cc2cccc([N+](=O)[O-])c2)c1=O)N1CCc2ccccc2C1,5.7,20.7,12.6*,-4.1,-4.4,-8.3,109.0,0.0,116.6,0.0
COc1cc(OC)c(C2C(C(=O)Nc3ccc(C)cc3C)=C(C)Nc3ncnn32)cc1OC (stereo not given),3.3,-3.9,0.8*,-15.8,1.4,4.5,98.6,-0.1,107.8,0.0
C/C(=N\Nc1ccccn1)c1ccc(C(C)C)cc1,2.0,-0.5,0.3,-3.0,-6.9,-10.8,x,x,x,x
Cc1c(Cl)cnn1CC(=O)NC1C(=O)N2C(C(=O)O)=C(CSc3nnnn3C)CSC12 (stereo not given),28.1,-9.8,0.0,-22.1,30.1,-0.6,x,x,x,x
CCC(C)Sc1ccc([C@@H]2[C@H]3C(=O)N(CC)C(=O)[C@H]3[C@]3(C(=O)OC)CCCN23)cc1OC (stereo not given in full),x,x,0.3,x,-3.3,x,x,x,x,x
O=C(/C=C/c1ccccc1[N+](=O)[O-])NCCc1ccc(F)cc1,11.7,-7.6,0.4*,0.2,13.5,11.2,87.6,0.0,183.9,0.0
C[C@@H]1CN(C(=O)c2cc(COc3cccc(C(F)(F)F)c3)on2)C[C@H](C)O1,3.3,11.6,0.5*,0.8,0.6,-9.6,97.6,-0.2,105.1,-0.1
c1ccc(-c2nnc3nc(N4CCCCC4)nc(N4CCCCC4)n23)cc1,x,x,x,x,-13.9,x,x,x,x,x
Cc1ccc2c(c1)CCCN2C(=O)C1CCCO1 (stereo not given),-11.7,-7.4,14.4*,-1.1,3.0,13.9,102.5,-0.2,99.6,0.2
COc1ccc(CN2CCC(Oc3cc(C(=O)NC4CC4)ccc3OC)CC2)c(O)c1,-3.4,-5.9,0.1,46.6,-4.9,1.3,x,x,x,x
COC(=O)CCCC1=CC2=CC(=O)C(C)(OC(=O)c3cccs3)C(=O)C2=CN1c1ccc(OC)cc1 (stereo not given),59.0,33.8*,0.7*,x,1.5,28.0,105.8,-0.2,107.2,-0.1
COc1ccc(N(CC(=O)Nc2cccc([N+](=O)[O-])c2C)S(C)(=O)=O)cc1OC,2.2,8.9,8.9*,-8.4,5.2,-22.3,97.6,-0.4,102.9,-0.1
O=C(Cc1ccccc1F)Nc1cccc(S(=O)(=O)N2CCOCC2)c1,x,x,-0.2,-3.4,3.1,x,x,x,x,x
CCOc1ccccc1-c1nc(C(N)=O)c2[nH]c(=O)n(-c3cccc(C)c3)c2n1,-14.4,6.3,0.7*,9.8,0.1,-4.8,94.4,0.9,114.4,1.4
CN(C)c1ccc(C=NN2CCCCCC2)cc1,x,x,x,x,-43.0,x,x,x,x,x
Cc1ccccc1S(=O)(=O)N(C)C[C@@H]1OCc2cnnn2CCCC(=O)N([C@@H](C)CO)C[C@H]1C,x,x,x,x,3.4,x,x,x,x,x
SMILES,eIF4H inh,PABP polyA inh,Efflux pump mplx,ALR H2O2 inh,PABP1 MLLE inh,UBC9 SUMO inh,Cmpd fluor yeast,Mdr1 pump inh,Cdr2 pump inh,CaCdr1 efflux inh
COc1cc(/C=N/NC(=S)Nc2cccc(S(=O)(=O)N(C)C)c2)ccc1O,-5.9,-6.2,0.6,x,33.6,-6.1,x,x,x,x
Cc1ccc(/C=c2\sc3nc(-c4cccs4)nn3c2=O)o1,79.0*,6.8*,0.5*,99.1*,-11.8,18.7,109.9,-0.3,88.8,-0.4
O=S(=O)(NCCC1CC1(Cl)Cl)c1ccccc1 (stereo not given),1.1,8.1,-0.1,-4.1,-8.1,9.8,x,x,x,x
CC(C)=C1C2CCC1C1C(=O)N(c3nc(-c4ccc(C(C)C)cc4)c(C)s3)C(=O)C21 (stereo not given),8.6,13.8,0.4*,-2.4,6.3,-8.0,105.0,-0.1,99.3,0.0
CC(Oc1ccc(Br)cc1)C(=O)Nc1nnc(C2CC2)s1 (stereo not given),x,x,-0.1,0.8,3.0,x,99.0,-0.1,109.4,0.1
Cc1ccc(-c2c3c([nH]c(=S)c2C#N)CCCC3)o1,55.6*,64.8*,0.6*,-4.9,-42.0,30.2,108.3,0.2,137.4,0.1
COc1ccc(C(=O)N2CCN(c3ccccc3Cl)CC2)cc1S(=O)(=O)NC1CC1,x,x,0.3,-3.6,-15.0,x,x,x,x,x
COc1cc(OC)c(OC)cc1/C=N/N(C)c1ccccc1,7.6,4.7,0.1,x,-17.6,-25.9,x,x,x,x
CCc1ccc(C2=NN(S(C)(=O)=O)C(c3cccs3)C2)cc1 (stereo not given),1.6,-8.7,3.0*,-1.7,-40.2,8.2,125.1,0.8,151.0,1.2
Cc1nc2cc(Oc3nc(NCCN(C)C)nc4ccsc34)ccc2s1,x,x,x,x,1.5,x,x,x,x,x
CN1CCC(N(C)S(=O)(=O)c2ccc(NC(=O)COc3ccc(F)cc3)cc2)CC1,x,x,0.0,-0.8,-131.0,x,x,x,x,x
Cc1cc(C)n(CC(=O)N/N=C/c2cc([N+](=O)[O-])ccc2O)n1,-5.8,0.6,18.9*,52.9,-18.8,15.8,110.0,0.1,109.4,-0.1
FC(F)(F)c1ccccc1Cc1c(C2CCCCC2)nc2c3ccccc3ccn12,x,x,x,x,8.6,x,x,x,x,x
